CSC inhib = cancer stem cell viability inhibitors, primary screen, luminescence. inhibition, % at 7.5 µM. AID 2717, 2010. cancer stem cell-like cells viability. 300,000 tested, 1.1% active; in the data active = inhibition above about 75%; inconclusive = no clear call, values can overlap the other calls; tested in HMLE shEcad cells
SKKanGAS inh = S. pyogenes SKKanGAS growth inhibitors in kanamycin, primary screen, streptokinase expression inhibitor project, SKKanGAS strain, BacTiter-Glo luminescence. 6 h. inhibition, % at 7.5 µM. 300,000 tested, 1.3% active;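 active = mean replicate score, as percent of positive control median, at least 50; inconclusive = mean below 50 but one replicate at or above 50; inactive = mean and every replicate below 50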;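 also: strain carries kanamycin resistance gene driven by streptokinase promoter and grows in 40 µg/ml kanamycin; loss of luminescence reflects streptokinase promoter inhibition or plain growth inhibition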
PP1 inh = PP1-alpha phosphatase inhibitors, primary screen, counter-screen for PP5 inhibitor project, biochemical, fluorescence, OMFP substrate, single point; inhibition, % at 6.7 µM; purified PP1alpha; 320,000 tested, 0.9% active; Serine/threonine-protein phosphatase PP1-alpha catalytic subunit (Homo sapiens), P62136;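 active = inhibition above the mean inhibition of all tested compounds plus 3 SD, computed separately for each screening campaign, cut at about 15% in these data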
Beta apoptosis = inhibitors of cytokine-induced beta cell apoptosis, primary screen, luminescence. 300,000 tested, 0.8% active. AID 435005, 2010. INS-1E cytokine-induced death, ATP luminescence, 48 h; percent of positive-control rescue, neutral wells zero. protection from apoptosis, % (no concentration beside the values);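 active = Every replicate reaches about 75%, or at least half do and their mean reaches it too, limit read from the data; inconclusive = At least half of replicates reach the limit but their mean does not; inactive = Under half of replicates reach the limit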;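 also: higher means more ATP so stronger rescue from cytokine killing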
PP5 inh = PP5 phosphatase inhibitors, primary screen, biochemical, fluorescence; 320,000 tested, 0.18% active; purified PP5c, OMFP substrate fluorescence; inhibition, % at 6.7 µM; AID 1987, 2009; Serine/threonine-protein phosphatase 5 (Homo sapiens), P53041;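 active = inhibition above the campaign's mean inhibition across all tested compounds plus 3 SD, cut at about 9.5% in these data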
Target sequence (P53041 whole entry, looked up): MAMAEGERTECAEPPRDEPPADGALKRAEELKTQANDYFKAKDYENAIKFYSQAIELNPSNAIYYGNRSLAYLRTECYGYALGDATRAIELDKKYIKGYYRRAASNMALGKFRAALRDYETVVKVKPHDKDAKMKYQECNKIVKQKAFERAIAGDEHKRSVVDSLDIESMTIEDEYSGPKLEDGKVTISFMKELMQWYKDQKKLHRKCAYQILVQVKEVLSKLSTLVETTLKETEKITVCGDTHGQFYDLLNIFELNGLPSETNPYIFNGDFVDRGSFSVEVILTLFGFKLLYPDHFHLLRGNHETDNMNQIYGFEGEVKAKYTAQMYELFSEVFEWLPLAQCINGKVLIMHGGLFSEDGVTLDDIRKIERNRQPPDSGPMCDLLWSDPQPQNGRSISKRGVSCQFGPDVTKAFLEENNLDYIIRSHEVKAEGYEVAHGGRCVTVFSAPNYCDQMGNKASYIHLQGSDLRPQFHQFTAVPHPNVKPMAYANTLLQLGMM
Of the large screens only hits and unclear results are named; the others gave an inactive call. The list is not random: actives were taken first. Their share in the collection is about 3.1%.

COc1ccc(-n2c(-c3ccc(Cl)cc3)c[n+]3c2CCCCC3)cc1	Beta apoptosis 125
CCN1CCN(CC#CCOc2ccccc2OC)CC1	none
Cc1ccc(OCC(=O)Nc2sc3c(c2C#N)CC(C)(C)NC3(C)C)cc1	none
CC(=O)Nc1ccc(S(=O)(=O)NCCc2cc3ccc(C)c(C)c3[nH]c2=O)cc1	none
COc1ccc(N(Cc2ccccc2)C(=O)CSc2nnc(Cn3nnc4ccccc43)o2)cc1	none (no result: CSC inhib)
CCCN(CCC)S(=O)(=O)c1ccc(C(=O)Nc2nnc(COC)o2)cc1	SKKanGAS inh 69
COc1ccc(C(=O)NNC(=O)CCn2nnc(-c3ccc(Cl)cc3)n2)cc1OC	none
COC(=O)COc1ccc(S(=O)(=O)NCc2ccc3c(c2)OCO3)cc1C	none
COCCCn1c(=O)/c(=C\c2ccccc2OC(F)F)s/c1=C(/C#N)C(=O)NC(C)C	none
C#CCOCCOCCOCCNc1nc(N2CCN(C(=O)CCCCCCCCCCNC(=O)[C@H](CCCCN)n3cc(CCO)nn3)CC2)nc(N2CCN(C(=O)CCCCCCCCCCNC(=O)[C@H](CCCCN)n3cc(CCCC(=O)O)nn3)CC2)n1	none (no result: SKKanGAS inh)
Cc1ccc(C(C)C)cc1S(=O)(=O)Nc1cccnc1	none (no result: Beta apoptosis)
S=C1NC[C@H](CC2CCCCC2)N1CC1CCCCC1	SKKanGAS inh 61.4
COc1ccc(N2CCN(C(=O)c3ccc4c(c3)NC(=O)C(CSCc3cccc(F)c3)N4)CC2)cc1 (stereo not given)	PP1 inh 33
O=C(CCCOc1ccc(Cl)cc1Cl)N/N=C/c1ccccc1O	CSC inhib 168
COc1cc(C(=O)N/N=C(\c2ccccc2)c2ccccn2)cc(OC)c1OC	Beta apoptosis 86
COc1ccc(NC(=O)c2ccc(COCC(F)(F)F)cc2)cc1OC	none
Cc1nn(C)c(C)c1NC(=O)CSc1nc(-c2ccccc2Cl)nc2c1cnn2-c1ccccc1	PP1 inh 16
COc1ccccc1C(=O)Nc1nnc(S(=O)(=O)N2CCN(c3ccc(F)cc3)CC2)s1	SKKanGAS inh 54.1
O=C(N/N=C/c1cc(Br)ccc1O)c1ccncc1	SKKanGAS inh 104
CCN(c1ccccc1)S(=O)(=O)c1ccc(Cl)c(NC(=O)CN2CCCCCC2)c1	CSC inhib inconclusive, Beta apoptosis 104
CN(c1ccccc1)S(=O)(=O)c1ccc(NC(=O)c2nc(S(C)(=O)=O)ncc2Cl)cc1	Beta apoptosis 99
Cc1ccc(C)c(C(=O)COC(=O)c2cc(Cl)nc3ccccc23)c1	SKKanGAS inh 54
O=C(CCn1nc(-c2ccc(Cl)cc2)ccc1=O)N1CCN(c2ccc(F)cc2)CC1	none
CCOc1ccc(/C=N/NC(=O)Cc2csc(Nc3cccc(C(F)(F)F)c3)n2)cc1	SKKanGAS inh 80
Cc1ccc(C)c(-c2csc(NC(=O)C3=COCCO3)n2)c1	Beta apoptosis 77 (no result: CSC inhib)
Cc1cc(C(=O)NC2CCCc3c2cnn3-c2ccc(C)c(C)c2)no1 (stereo not given)	none
CCc1nn2c(=O)c(S(=O)(=O)Nc3ccc(C(C)C)cc3)c(C)nc2s1	none (no result: SKKanGAS inh)
NC(=S)N=Nc1ccc(NN=C(N)N)cc1	SKKanGAS inh 106
C#CCOCCOCCOCCNc1nc(N2CCN(C(=O)CCCCCCCCCCNC(=O)[C@H]([C@@H](C)CC)n3cc(CCCCN=C(N)N)nn3)CC2)nc(N2CCN(C(=O)CCCCCCCCCCNC(=O)[C@H](CCCN=C(N)N)n3cc(C[C@@H](C)CC)nn3)CC2)n1	CSC inhib 88, PP1 inh 68, Beta apoptosis 98, PP5 inh 9.8 (no result: SKKanGAS inh)
O=C(Nc1ccc2[nH]c(=O)[nH]c2c1)c1c(F)c(F)c(F)c(F)c1F	none
CCCOc1ccc(Cc2c(Cl)nc(SC)nc2OC)cc1	SKKanGAS inh 53
CSc1nc(SCC(=O)O)c2sc3nc(-c4ccccc4)c4c(c3c2n1)CCC4	SKKanGAS inh 68 (no result: CSC inhib, PP1 inh, Beta apoptosis, PP5 inh)
CCC(=O)NC(c1ccc(Cl)cc1Cl)c1ccc2cccnc2c1O (stereo not given)	CSC inhib 104, SKKanGAS inh 64, Beta apoptosis 104
N#Cc1nc(-c2ccccc2Cl)oc1N1CCN(C(=O)c2ccco2)CC1	SKKanGAS inh 69 (no result: Beta apoptosis)
CCOc1ccc(NS(=O)(=O)c2ccc(C(=O)NC3CCC(O)CC3)cc2)cc1 (stereo not given)	none (no result: Beta apoptosis)
CC(=O)OCCCNc1cc(Sc2nc3ccccc3s2)c2nonc2c1[N+](=O)[O-]	CSC inhib 76, SKKanGAS inh 91
COCCn1c(N)c(N(Cc2ccccc2)C(=O)C2=COCCO2)c(=O)[nH]c1=O	none
COc1cc(/C=C/C(=O)OCC(=O)NCCC2=CCCCC2)cc(OC)c1OC	none (no result: SKKanGAS inh, PP1 inh, PP5 inh)
CC(=O)Nc1ccc(N=c2cc([N+](=O)[O-])cc(Cl)n2O)cc1	none
Cc1cc(C)c2c(C(C)(C)C)nn(-c3ccccc3)c2n1	SKKanGAS inh 60
CCCC(=O)NC(c1ccc(OC)cc1)c1c(O)ccc2ccccc12 (stereo not given)	none
C#CCOCCOCCOCCNc1nc(N2CCN(C(=O)CCCCCCCCCCNC(=O)Cn3cc(CCCCCN)nn3)CC2)nc(N2CCN(C(=O)CCCCCCCCCCNC(=O)[C@@H]([C@H](C)O)n3cc(C)nn3)CC2)n1	none (no result: SKKanGAS inh)
C=CCS/C(N)=N\N=C\c1c(O)ccc2ccccc12	none
C#CCOCCOCCOCCNc1nc(N2CCN(C(=O)CCCCCCCCCCNC(=O)[C@H](CO)n3cc(CCCCCN)nn3)CC2)nc(N2CCN(C(=O)CCCCCCCCCCNC(=O)[C@H](CCCN=C(N)N)n3cc(C[C@@H](C)CC)nn3)CC2)n1	PP1 inh 57, Beta apoptosis 89 (no result: SKKanGAS inh)
Cn1c(Cl)c(/C=N/OC(=O)C(C)(C)C)c2ccccc21	none
O=C(N/N=C/c1ccc(O)c([N+](=O)[O-])c1)c1ccncc1	none
CC(=O)Oc1ccc(-c2csc(Nc3ccc(Cl)cn3)n2)cc1	CSC inhib 95 (no result: Beta apoptosis)
Cn1cc([N+](=O)[O-])c(C(=O)Nc2ccc(-c3nc4ccccc4o3)cc2)n1	CSC inhib 103.8 (no result: SKKanGAS inh)
Cc1ncc(CN2CCCC(C(=O)Nc3ccc(-c4cccc(F)c4)cc3)C2)cn1 (stereo not given)	none
CC(=O)N1c2ccc(S(=O)(=O)N(C)CC(=O)Nc3ccccc3C)cc2CC1C (stereo not given)	none
COc1ccc(C(=O)NCC(=O)OCC(=O)c2ccc(Cl)cc2)cc1OC	none
CCOc1ccc(N(C)C(=O)CCc2nnc3ccc(N4CCC5(CC4)OCCO5)nn23)cc1	none
COc1ccc(C2=NOC(C)(c3nnc(-c4ccc(F)cc4)o3)C2)cc1 (stereo not given)	none (no result: Beta apoptosis)
CCN(c1ccccc1)S(=O)(=O)c1ccc(Cl)c(NC(=O)COC(=O)c2cc(O)c3ccccc3c2O)c1	CSC inhib 103, Beta apoptosis 79
Cc1ccc(-c2cc(C(=O)N3CCN(c4ccccc4O)CC3)c3ccccc3n2)cc1	SKKanGAS inh 53.6
COc1ccc(-c2ccc(-c3nc4c(c(=O)[nH]c(=O)n4Cc4ccccc4)n3C)o2)c([N+](=O)[O-])c1	none (no result: CSC inhib)
C/C(=N\NC(=O)CNc1cccc(Cl)c1C)C1CC1	none
COc1ccc(N2CCN(C(=O)c3ccc4c(c3)NC(=O)C(CSCc3c(F)cccc3Cl)N4)CC2)cc1 (stereo not given)	PP1 inh 25
FC(F)Oc1ccc(-c2c[n+]3c(n2-c2ccccc2)CCCCC3)cc1	none
CCN(CC)S(=O)(=O)c1cccc(NC(=O)Nc2cccc(C(F)(F)F)c2)c1	CSC inhib 103, Beta apoptosis 112
COc1ccc(/C=C2\SC(=S)N(CCCC(=O)NNC(=O)c3ccccc3O)C2=O)cc1	none
O=C(O)CCC(=O)Nc1ccccc1C(=O)N1CCN(c2ccc(Cl)cc2)CC1	none
